Measurements as given in PubChem BioAssay (EPA / NIEHS).
Inconclusive results are not listed. Calls of active or inactive are those of the source. How the source made its calls, unless noted: active means hit-call score of the fitted dose curve at least 0.9, where 1 is the maximum; inconclusive means response in the unintended direction; inactive means score below 0.9.

Assays:
[1] = ATG_PPRE_CIS: Attagene CIS-FACTORIAL HepG2 Assay for human Peroxisome Proliferator-activated Response Element (PPRE) (AID 2282958; active means hit-call score of the fitted dose curve at least 0.9, where 1 is the maximum; inactive means score below 0.9); conditions: HepG2 PPRE cis-element reporter, Attagene transcription factor profiling; actives raise or lower the signal
Outline: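 Read-out: fluorescent reporter mRNA fragments resolved by capillary electrophoresis after RT-PCR. HepG2 cells carried transiently transfected PPRE-driven cis reporter constructs and were dosed for 24 h; gain or loss of signal fitted relative to DMSO.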

[2] = ATG_VDRE_CIS: Attagene CIS-FACTORIAL HepG2 Assay for human Vitamin D Receptor Element (VDRE) (AID 2282968; active means hit-call score of the fitted dose curve at least 0.9, where 1 is the maximum; inactive means score below 0.9); conditions: HepG2 VDRE cis-reporter transcription, actives raise or lower the signal
Outline: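 Steps: transfect HepG2 with multiple reporter transcription units; dose chemicals 24 h; isolate RNA; RT-PCR; label with 6-FAM primer extension; HpaI digest; capillary electrophoresis. Curves fitted both directions against DMSO.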

[3] = ATG_M_19_TRANS: Attagene TRANS-FACTORIAL HepG2 Assay for M19 Transcription Factor (Internal Marker) (AID 2282974); conditions: HepG2 Attagene TRANS-FACTORIAL M19 internal marker reporter
Outline: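 24 h chemical exposure of transiently transfected HepG2 (MRTU library). RNA → oligo(dT) RT → PCR → 6-FAM labelling → HpaI cut → CE fluorescence. Positive-direction fit vs DMSO baseline; background internal-marker readout.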

[4] = molecular target: Estrogen-related receptor gamma (Homo sapiens) (UniProt P62508); test: ATG_ERRg_TRANS: Attagene TRANS-FACTORIAL HepG2 Assay for human Estrogen-Related Receptor gamma (ERRg) (AID 2282977); conditions: HepG2 Attagene TRANS reporter, ERRg transactivation;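 further: hits increase reporter signal over DMSO so potencies reflect activators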
Chain of Estrogen-related receptor gamma (Homo sapiens) (P62508 whole entry, looked up, the tested form may be a part): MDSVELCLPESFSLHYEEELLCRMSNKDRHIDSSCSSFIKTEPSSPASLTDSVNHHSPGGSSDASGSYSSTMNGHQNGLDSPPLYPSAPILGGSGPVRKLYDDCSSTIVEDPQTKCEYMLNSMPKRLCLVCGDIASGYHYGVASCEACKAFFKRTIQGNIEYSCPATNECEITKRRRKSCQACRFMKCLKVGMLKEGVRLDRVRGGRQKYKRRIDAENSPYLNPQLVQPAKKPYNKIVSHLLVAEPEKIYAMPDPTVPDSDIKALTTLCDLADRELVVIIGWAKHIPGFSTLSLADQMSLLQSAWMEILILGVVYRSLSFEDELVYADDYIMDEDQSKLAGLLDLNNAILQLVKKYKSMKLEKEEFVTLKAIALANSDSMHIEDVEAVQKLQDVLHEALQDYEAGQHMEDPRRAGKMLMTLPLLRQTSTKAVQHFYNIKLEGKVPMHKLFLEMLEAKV
Outline: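 Exogenous NR-Gal4 chimera activity measured as reporter transcript induction after 24 h in transiently transfected HepG2 cells. RNA reverse-transcribed, PCR-amplified, 6-FAM-labelled and resolved by capillary electrophoresis; increase over DMSO baseline.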

[5] = molecular target: Glucocorticoid receptor (Homo sapiens) (UniProt P04150); test: ATG_GR_TRANS: Attagene TRANS-FACTORIAL HepG2 Assay for human Glucocorticoid Receptor (GR) (AID 2282978); conditions: HepG2 Attagene TRANS GR reporter, mRNA transcription;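 further: activators score as hits since higher reporter transcript over DMSO is fitted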
Chain of Glucocorticoid receptor (Homo sapiens) (P04150 whole entry, looked up, the tested form may be a part): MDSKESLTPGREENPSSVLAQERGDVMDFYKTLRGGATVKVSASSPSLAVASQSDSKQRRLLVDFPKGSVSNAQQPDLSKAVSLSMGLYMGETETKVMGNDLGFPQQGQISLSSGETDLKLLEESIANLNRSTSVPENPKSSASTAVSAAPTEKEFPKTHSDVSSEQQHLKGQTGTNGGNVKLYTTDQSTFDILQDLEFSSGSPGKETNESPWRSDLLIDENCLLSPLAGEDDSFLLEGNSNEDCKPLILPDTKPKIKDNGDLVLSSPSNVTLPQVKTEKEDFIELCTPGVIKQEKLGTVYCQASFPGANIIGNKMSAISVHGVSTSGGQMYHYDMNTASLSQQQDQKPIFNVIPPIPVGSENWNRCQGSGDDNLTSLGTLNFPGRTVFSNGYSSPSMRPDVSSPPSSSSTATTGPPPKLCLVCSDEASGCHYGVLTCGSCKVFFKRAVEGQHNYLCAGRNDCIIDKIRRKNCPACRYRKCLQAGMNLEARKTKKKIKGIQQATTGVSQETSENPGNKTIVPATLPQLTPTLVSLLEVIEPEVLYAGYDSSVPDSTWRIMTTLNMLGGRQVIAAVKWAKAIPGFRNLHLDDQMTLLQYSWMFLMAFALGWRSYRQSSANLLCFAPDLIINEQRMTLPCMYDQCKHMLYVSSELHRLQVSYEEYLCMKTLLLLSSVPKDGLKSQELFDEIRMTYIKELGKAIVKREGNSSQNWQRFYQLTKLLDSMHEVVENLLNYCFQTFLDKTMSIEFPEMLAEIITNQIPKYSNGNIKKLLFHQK
Outline: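 Transient MRTU transfection of HepG2 (GAL4-UAS reporters, exogenous NR-GAL4 chimeras), 24 h dosing. Readout: reporter transcript via RT-PCR + capillary electrophoresis fluorescence. Positive direction vs DMSO baseline.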

[6] = molecular target: Oxysterols receptor LXR-alpha (Homo sapiens) (UniProt Q13133); test: ATG_LXRa_TRANS: Attagene TRANS-FACTORIAL HepG2 Assay for human Liver X Receptor alpha (LXRa) (AID 2282980); conditions: HepG2 Attagene TRANS reporter, LXRa transactivation
Chain of Oxysterols receptor LXR-alpha (Homo sapiens) (Q13133 whole entry, looked up, the tested form may be a part): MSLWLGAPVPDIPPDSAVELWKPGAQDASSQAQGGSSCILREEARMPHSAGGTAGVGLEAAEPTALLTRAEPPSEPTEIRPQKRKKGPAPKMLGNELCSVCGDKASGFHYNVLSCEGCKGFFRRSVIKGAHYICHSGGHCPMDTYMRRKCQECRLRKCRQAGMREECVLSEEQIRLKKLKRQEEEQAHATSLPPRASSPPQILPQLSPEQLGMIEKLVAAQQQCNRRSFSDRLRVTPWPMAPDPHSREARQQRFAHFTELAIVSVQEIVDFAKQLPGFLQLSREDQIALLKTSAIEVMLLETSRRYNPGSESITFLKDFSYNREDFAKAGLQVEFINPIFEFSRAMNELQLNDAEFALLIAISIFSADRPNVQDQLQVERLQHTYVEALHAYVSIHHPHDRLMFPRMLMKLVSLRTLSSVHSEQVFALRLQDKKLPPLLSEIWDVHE
Outline: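 HepG2 cells transiently transfected with GAL4-UAS reporter units for chimeric NR-Gal4 proteins, exposed to chemicals for 24 h. Reporter mRNA quantified by RT-PCR and capillary electrophoresis; gain of signal fitted relative to DMSO.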

[7] = molecular target: Oxysterols receptor LXR-beta (Homo sapiens) (UniProt P55055); test: ATG_LXRb_TRANS: Attagene TRANS-FACTORIAL HepG2 Assay for human Liver X Receptor beta (LXRb) (AID 2282981); conditions: HepG2 Attagene TRANS GAL4-LXRb reporter, mRNA
Chain of Oxysterols receptor LXR-beta (Homo sapiens) (P55055 whole entry, looked up, the tested form may be a part): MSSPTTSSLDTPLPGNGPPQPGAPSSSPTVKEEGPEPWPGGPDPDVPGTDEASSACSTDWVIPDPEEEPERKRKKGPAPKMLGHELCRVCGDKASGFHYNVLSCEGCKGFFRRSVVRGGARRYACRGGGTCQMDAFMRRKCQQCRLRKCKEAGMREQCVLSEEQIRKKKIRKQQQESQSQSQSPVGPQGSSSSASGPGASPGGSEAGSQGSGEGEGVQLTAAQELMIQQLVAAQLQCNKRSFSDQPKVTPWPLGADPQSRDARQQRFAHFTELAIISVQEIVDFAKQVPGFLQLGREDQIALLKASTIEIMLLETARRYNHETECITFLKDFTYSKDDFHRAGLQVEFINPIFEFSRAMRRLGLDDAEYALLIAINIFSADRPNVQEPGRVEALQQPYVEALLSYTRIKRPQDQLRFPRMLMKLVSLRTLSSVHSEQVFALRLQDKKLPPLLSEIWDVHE
Outline: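 Measures induction of a Gal4-driven reporter transcript in HepG2 cells expressing an exogenous LXRb-Gal4 fusion. Cells are exposed to compound for 24 h before RNA isolation and RT-PCR with capillary electrophoresis detection.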

[8] = molecular target: human Peroxisome Proliferator-activated Receptor alpha (PPARa), PPARA (gene 5465) (UniProt Q07869); test: ATG_PPARa_TRANS: Attagene TRANS-FACTORIAL HepG2 Assay for human Peroxisome Proliferator-activated Receptor alpha (PPARa) (AID 2283001);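 on AC50: potency for gain of reporter signal over DMSO so agonist or activator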
Chain of human Peroxisome Proliferator-activated Receptor alpha (PPARa), PPARA (gene 5465) (Q07869 whole entry, looked up): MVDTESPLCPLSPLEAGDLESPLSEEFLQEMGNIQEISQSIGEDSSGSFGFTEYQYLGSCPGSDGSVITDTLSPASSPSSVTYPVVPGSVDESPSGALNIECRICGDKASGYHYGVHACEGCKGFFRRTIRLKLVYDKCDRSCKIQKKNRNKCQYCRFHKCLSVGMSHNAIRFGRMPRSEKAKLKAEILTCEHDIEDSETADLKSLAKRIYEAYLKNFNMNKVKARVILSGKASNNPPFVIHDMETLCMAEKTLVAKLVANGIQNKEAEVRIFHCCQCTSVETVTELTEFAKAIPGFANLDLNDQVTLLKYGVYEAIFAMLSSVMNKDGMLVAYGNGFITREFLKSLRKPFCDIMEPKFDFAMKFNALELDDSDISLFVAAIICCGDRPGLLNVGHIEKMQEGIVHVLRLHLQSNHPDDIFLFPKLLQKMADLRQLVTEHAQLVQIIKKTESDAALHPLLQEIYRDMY
Outline: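 Cells (HepG2) are transfected with multiple reporter transcription units, exposed to chemical for 24 h, then total RNA is reverse-transcribed and amplified. Labelled products are quantified by capillary electrophoresis; induction is referenced to DMSO.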

[9] = molecular target: human Peroxisome Proliferator-activated Receptor delta (PPARd), PPARD (gene 5467) (UniProt Q03181); test: ATG_PPARd_TRANS: Attagene TRANS-FACTORIAL HepG2 Assay for human Peroxisome Proliferator-activated Receptor delta (PPARd) (AID 2283002)
Chain of human Peroxisome Proliferator-activated Receptor delta (PPARd), PPARD (gene 5467) (Q03181 whole entry, looked up, the tested form may be a part): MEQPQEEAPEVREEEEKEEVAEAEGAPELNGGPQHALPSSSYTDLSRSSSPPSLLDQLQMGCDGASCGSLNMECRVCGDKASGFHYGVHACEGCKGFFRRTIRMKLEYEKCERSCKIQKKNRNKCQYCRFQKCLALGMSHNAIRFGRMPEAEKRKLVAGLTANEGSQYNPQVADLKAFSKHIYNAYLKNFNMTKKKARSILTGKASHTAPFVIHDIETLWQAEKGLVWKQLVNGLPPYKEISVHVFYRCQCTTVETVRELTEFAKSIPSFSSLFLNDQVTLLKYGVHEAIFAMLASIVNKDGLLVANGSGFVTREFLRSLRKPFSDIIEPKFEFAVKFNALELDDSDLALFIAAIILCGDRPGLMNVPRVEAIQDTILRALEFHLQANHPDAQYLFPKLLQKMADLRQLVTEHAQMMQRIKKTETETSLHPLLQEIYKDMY
Outline: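 Measured quantity: GAL4-UAS reporter transcript induction in HepG2 after 24 h chemical dosing, with NR-Gal4 chimeras supplied by transient transfection. Detection by RT-PCR and capillary electrophoresis; upward fit against DMSO.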

[10] = molecular target: human RAR-related Orphan Receptor beta (RORb), RORB (gene 6096) (UniProt Q92753); test: ATG_RORb_TRANS: Attagene TRANS-FACTORIAL HepG2 Assay for human RAR-related Orphan Receptor beta (RORb) (AID 2283010)
Chain of human RAR-related Orphan Receptor beta (RORb), RORB (gene 6096) (Q92753 whole entry, looked up, the tested form may be a part): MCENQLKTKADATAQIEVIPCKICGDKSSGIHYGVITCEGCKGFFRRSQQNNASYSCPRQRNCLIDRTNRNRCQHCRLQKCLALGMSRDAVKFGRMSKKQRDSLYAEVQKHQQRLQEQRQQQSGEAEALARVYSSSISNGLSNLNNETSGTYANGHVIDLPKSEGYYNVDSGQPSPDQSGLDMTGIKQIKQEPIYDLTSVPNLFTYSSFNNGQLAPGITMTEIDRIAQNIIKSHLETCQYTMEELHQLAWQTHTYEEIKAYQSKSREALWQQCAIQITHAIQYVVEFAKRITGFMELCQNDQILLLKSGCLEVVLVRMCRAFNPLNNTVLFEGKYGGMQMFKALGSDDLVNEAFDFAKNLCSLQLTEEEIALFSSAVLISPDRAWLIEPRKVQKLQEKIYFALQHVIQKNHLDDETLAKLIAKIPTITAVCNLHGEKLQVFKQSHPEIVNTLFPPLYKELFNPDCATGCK
Outline: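 Read-out is reporter mRNA induction, quantified by RT-PCR with fluorescent capillary electrophoresis, 24 h post-dose in transiently transfected HepG2 expressing exogenous NR-Gal4 chimera. Activity fitted upward versus DMSO.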

[11] = ATG_M_06_TRANS: Attagene TRANS-FACTORIAL HepG2 Assay for M06 Transcription Factor (Internal Marker) (AID 2282983); conditions: HepG2 Attagene TRANS M06 internal marker reporter
Outline: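 mRNA levels of a reporter transcript, quantified as FAM fluorescence on capillary electrophoresis, served as readout. HepG2 cells expressing exogenous GAL4-chimera reporter constructs were exposed for 24 h. Gain of signal over DMSO was evaluated.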

[12] = molecular target: human Vitamin D Receptor (VDR), VDR (gene 7421) (UniProt P11473); test: ATG_VDR_TRANS: Attagene TRANS-FACTORIAL HepG2 Assay for human Vitamin D Receptor (VDR) (AID 2283022)
Chain of human Vitamin D Receptor (VDR), VDR (gene 7421) (P11473 whole entry, looked up, the tested form may be a part): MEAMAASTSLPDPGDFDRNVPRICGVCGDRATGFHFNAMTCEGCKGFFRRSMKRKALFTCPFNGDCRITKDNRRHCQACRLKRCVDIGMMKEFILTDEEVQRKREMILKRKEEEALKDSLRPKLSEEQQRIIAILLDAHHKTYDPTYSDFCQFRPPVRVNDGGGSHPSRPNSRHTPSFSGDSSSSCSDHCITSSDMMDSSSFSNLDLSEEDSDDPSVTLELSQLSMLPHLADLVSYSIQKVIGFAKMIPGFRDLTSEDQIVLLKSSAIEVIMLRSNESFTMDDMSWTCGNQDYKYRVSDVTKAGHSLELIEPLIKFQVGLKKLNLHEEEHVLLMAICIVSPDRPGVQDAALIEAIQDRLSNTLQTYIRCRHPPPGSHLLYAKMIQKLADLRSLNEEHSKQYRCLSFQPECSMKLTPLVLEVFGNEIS
Outline: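 HepG2 cells were transiently transfected with GAL4-UAS reporter units and a chimeric VDR-Gal4 construct, then dosed for 24 hours. Reporter mRNA was quantified by RT-PCR, fluorescent labeling, HpaI digestion and capillary electrophoresis; gain of signal analysed vs DMSO.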

[13] = ATG_GRE_CIS: Attagene CIS-FACTORIAL HepG2 Assay for human Glucocorticoid Response Elements (GRE) (AID 2282947; active means hit-call score of the fitted dose curve at least 0.9, where 1 is the maximum; inactive means score below 0.9); conditions: HepG2 GRE cis-reporter, Attagene multiplex mRNA; actives raise or lower the signal
Outline: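 Cells (HepG2) bearing transfected cis-promoter reporter transcription units were treated with chemical for 24 hours. Reporter mRNA was measured via RT-PCR with capillary electrophoresis, and activity was fitted in both directions relative to DMSO.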

[14] = CCTE_Harrill_HTTr_Viability_MCF7: CCTE's 6-hour Cell Viability Assessment for the High-Throughput Transcriptomics (HTTr) Platform, in MCF-7 cells cultured in DMEM + 10% fetal bovine serum, Harrill Lab (AID 2284010; active means hit-call score of the fitted dose curve at least 0.9, where 1 is the maximum; inactive means score below 0.9)
Outline: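 Propidium iodide exclusion, imaged by high-content analysis, gauged viability after a six-hour exposure across eight concentrations. Cells were MCF-7 grown in DMEM with 10% fetal bovine serum; fits run in both directions against DMSO.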

[15] = CCTE_Harrill_HTTr_Apoptosis_MCF7: CCTE's 6-hour Apoptosis Assessment for the High-Throughput Transcriptomics (HTTr) Platform, in MCF-7 cells cultured in DMEM + 10% fetal bovine serum, Harrill Lab (AID 2284011; active means hit-call score of the fitted dose curve at least 0.9, where 1 is the maximum; inactive means score below 0.9)
Outline: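 MCF-7 cells in DMEM + 10% FBS exposed 6 h to chemicals over an eight-point dilution series. Caspase-3/7 activation imaged by high-content CellEvent Green staining; fitted bidirectionally versus DMSO.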

[16] = molecular target: Nuclear receptor subfamily 1 group I member 3 (Homo sapiens) (UniProt Q14994); test: ATG_CAR_TRANS: Attagene TRANS-FACTORIAL HepG2 Assay for human Constitutive Androstane Receptor (CAR) (AID 2282969); conditions: HepG2 Attagene TRANS-FACTORIAL CAR reporter;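 further: activators raise reporter mRNA above DMSO so AC50 marks induction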
Chain of Nuclear receptor subfamily 1 group I member 3 (Homo sapiens) (Q14994 whole entry, looked up, the tested form may be a part): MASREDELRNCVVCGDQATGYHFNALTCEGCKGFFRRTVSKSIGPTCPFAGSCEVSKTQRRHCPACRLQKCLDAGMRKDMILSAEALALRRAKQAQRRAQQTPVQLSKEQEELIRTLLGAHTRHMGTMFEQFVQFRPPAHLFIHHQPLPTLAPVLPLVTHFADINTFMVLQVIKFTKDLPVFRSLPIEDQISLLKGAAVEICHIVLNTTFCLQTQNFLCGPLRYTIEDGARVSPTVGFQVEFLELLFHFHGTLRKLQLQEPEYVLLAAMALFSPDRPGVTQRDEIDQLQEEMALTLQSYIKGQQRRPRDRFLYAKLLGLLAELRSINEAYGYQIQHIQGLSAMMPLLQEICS
Outline: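 Steps: transient transfection of HepG2 with multiple GAL4-UAS reporter units; 24 h compound incubation; RNA isolation, RT-PCR, 6-FAM primer extension, HpaI digest; capillary electrophoresis. Gain-of-signal relative to DMSO negative control.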

[17] = molecular target: Retinoic acid receptor alpha (Homo sapiens) (UniProt P10276); test: ATG_DR5_RAR_CIS: Attagene CIS-FACTORIAL HepG2 Assay for human Retinoic Acid Receptor Alpha (RARE), DR5 submotif (AID 2282934; active means hit-call score of the fitted dose curve at least 0.9, where 1 is the maximum; inactive means score below 0.9); conditions: HepG2 Attagene cis-factorial RARE DR5 reporter, mRNA; actives raise or lower the signal
Chain of Retinoic acid receptor alpha (Homo sapiens) (P10276 whole entry, looked up): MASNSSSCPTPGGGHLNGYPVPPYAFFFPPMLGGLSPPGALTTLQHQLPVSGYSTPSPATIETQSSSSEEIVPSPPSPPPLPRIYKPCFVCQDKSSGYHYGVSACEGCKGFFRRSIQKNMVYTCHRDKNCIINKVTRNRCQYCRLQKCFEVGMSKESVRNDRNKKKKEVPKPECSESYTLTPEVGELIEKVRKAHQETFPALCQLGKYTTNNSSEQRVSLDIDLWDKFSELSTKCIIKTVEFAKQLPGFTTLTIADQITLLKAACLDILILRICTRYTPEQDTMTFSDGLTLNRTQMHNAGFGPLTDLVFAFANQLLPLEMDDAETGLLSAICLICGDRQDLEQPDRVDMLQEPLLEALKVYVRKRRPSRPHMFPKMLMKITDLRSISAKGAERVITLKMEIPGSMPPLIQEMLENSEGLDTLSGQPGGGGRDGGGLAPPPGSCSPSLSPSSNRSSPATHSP
Outline: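 Transfected HepG2 reporter cells are exposed to chemicals for 24 h. Then RNA is extracted and the DR5 element reporter transcript is measured by RT-PCR and capillary electrophoresis, with bidirectional curve fitting relative to DMSO.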

[18] = TOX21_p53_BLA_p3_viability: Viability Assessment in the Tox21 HCT-116 p53 Agonism Beta-lactamase Assay, Phase 3 (AID 2283593);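 further: cells exposed to compound for 16 h before reading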
Outline: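 HCT-116 cells (4000/well) rested 5 h at 37C, then got DMSO compounds by pin tool (217-fold dilution) for 16 h at 37C, 5% CO2. After the bla read, CellTiter-Glo was added and luminescence read at 30 min, room temperature.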

[19] = ACEA_ER_AUC_viability: ACEA Biosciences xCELLigence Real-Time Cell Analysis on Estrogen Receptor Agonism for Viability (AID 2283782);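 further: hit means loss of impedance signal meaning reduced cell growth or viability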
Outline: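 Continuous-exposure impedance cell analysis uses T-47D cells in charcoal-stripped serum, eight 1:4 dilutions topping at 100 uM final, biological duplicate. Area under the growth curve at 80 h is fitted against DMSO baseline.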

[20] = ATG_PBREM_CIS: Attagene CIS-FACTORIAL HepG2 Assay for human Phenobarbital-responsive Enhancer Module (PBREM) (AID 2282955; active means hit-call score of the fitted dose curve at least 0.9, where 1 is the maximum; inactive means score below 0.9); conditions: HepG2 PBREM cis-reporter, Attagene multiplexed transcription; actives raise or lower the signal
Outline: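 Reporter mRNA read by RT-PCR, 6-FAM primer extension, HpaI digestion and capillary electrophoresis. Transfected HepG2 cells, 24 h compound exposure. Gain or loss of signal fitted bidirectionally relative to DMSO baseline.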

Measured: AC50

CCO[Si](CCCN)(OCC)OCC
inactive: [1] | [2] | [3] | [4] | [5] | [6] | [7] | [8] | [9] | [10]

CC1=NN(c2cc(Cl)c(S(=O)(=O)O)cc2Cl)C(=O)C1N=Nc1ccc(S(=O)(=O)O)cc1 (stereo not drawn)
inactive: [2] | [3] | [6] | [7] | [11] | [10] | [12]

COc1ccc2ccccc2c1
inactive: [13] | [1] | [3] | [5] | [6] | [11] | [8] | [14] | [15]

Cc1cccnc1
inactive: [16] | [3] | [4] | [6] | [7] | [10] | [14] | [15]

COC(=O)[C@]1(C)CCC[C@@]2(C)[C@H]1CC=C1C=C(C(C)C)CC[C@@H]12
inactive: [17] | [13] | [16] | [6] | [7] | [12] | [18]
active: [19] 73.3 µM

O=C(O)c1cc(Cl)cc(Cl)c1O
not listed: [5] | [6] | [7] | [13] | [16] | [17] | [19] | [20]
inactive: all other assays above

N#CCN(CC#N)CCN(CC#N)CC#N
inactive: [20] | [3] | [5] | [11] | [12] | [18]

CC(=O)c1nccs1
inactive: [17] | [13] | [20] | [1] | [2] | [16] | [3] | [5] | [6] | [7] | [18]

CCC(C)C1N=C(C)C(C)S1 (stereo not drawn)
inactive: [17] | [4] | [5] | [6] | [7] | [9]

CCCCCC[C@@H](O)C/C=C\CCCCCCCC(=O)O
inactive: [20] | [5] | [7] | [12] | [19] | [14] | [15]
active: [13] 186 µM | [1] 45.7 µM | [8] 8.72 µM | [9] 27.3 µM

NC(=O)c1ccc(N)cc1
inactive: [17] | [13] | [20] | [16] | [4] | [6] | [7] | [11] | [12]

O=C(C1CCCCC1)N1CC(=O)N2CCc3ccccc3C2C1 (stereo not drawn)
inactive: [17] | [13] | [20] | [1] | [5] | [8] | [12] | [14] | [15]
active: [2] 13.7 µM

CC(=O)Nc1c(I)c(NC(C)=O)c(I)c(C(=O)O)c1I
inactive: [17] | [5] | [11]

CN(C)CCC(c1ccc(Cl)cc1)c1ccccn1 (stereo not drawn)
inactive: [13] | [3] | [7] | [11] | [18] | [14] | [15]

CCOC(=O)CC(=O)OCC
inactive: [17] | [13] | [2] | [3] | [5] | [8] | [10] | [12] | [18] | [14] | [15]
